Bioassay records deposited in PubChem BioAssay by several laboratories.
PostGolgi ctrl: growth inhibition of yeast control strain, primary screen, counter-screen for post-Golgi transport modulator project; efflux-deficient yeast background strain, growth absorbance A615, 16 h; inhibition, % at 10 µM; 98,000 tested, 5% active; AID 738, 2007
EphB4 antag: EphB4-ephrin-B2 interaction antagonists, primary screen, biochemical, TNYL-RAW peptide probe, fluorescence polarization; Ephrin type-B receptor 4 (Homo sapiens), P54760; 97,000 tested, 0.15% active; EphB4 LBD / TNYL-RAW-Alexa532 peptide; inhibition, % at 7 µM;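 active = inhibition above the screen-wide mean inhibition plus 3 SD, cut at about 15% in these data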;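 also: 0% = DMSO wells and 100% = excess unlabeled TNYL-RAW peptide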
PostGolgi yeast: phenotypic screen on post-Golgi transport, primary screen; post-Golgi transport phenotypic cell assay; inhibition, % at 10 µM; 98,000 tested, 0.9% active;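 also: yeast cells grown in 1536-well plates; yeast grown about 18 h at 30C before absorbance read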
Candida biofilm: clotrimazole potentiators killing Candida biofilms, primary screen, with clotrimazole, Alamar Blue | C. albicans biofilm + clotrimazole | inhibition, % at 6 µM | 85,000 tested, 0.14% active | AID 834, 2007;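 active = inhibition above 20%; inactive = inhibition below 20%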;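 also: preformed 24 hr biofilms exposed to compound for 48 hr; 0% = biofilm without compound and 100% = blank killed by clotrimazole plus chlorhexidine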
* marks the source's active call; other numbers are inactive results. Compounds with a hit are over-represented: about 5.2% of the library has one in this group of screens. Rule as the data show it, unless noted: active = inhibition above about 30%; inactive = the rest.

For COc1ccccc1OCc1ccc(C(=O)NCC2CCCO2)o1 (stereo not drawn) the results were PostGolgi ctrl 8.4, EphB4 antag 2.9, PostGolgi yeast 0.2 and Candida biofilm 6.0.
Screening Cc1noc(/C=C/N(C)C)c1S(=O)(=O)N1CCCC(C(=O)NCCC2=CCCCC2)C1 (stereo not drawn) returned EphB4 antag 5.5 and Candida biofilm 15.1.
Screening COC(=O)C1=C(C)NC(=O)/C1=C\c1cc(C)n(-c2c(C)cccc2C)c1C returned PostGolgi ctrl -2.0, EphB4 antag 3.0, PostGolgi yeast -1.1 and Candida biofilm -4.4.
For COc1cc(CNCc2ccccn2)ccc1OCc1ccc(Cl)cc1Cl the results were PostGolgi ctrl 48.6*, EphB4 antag 5.9 and PostGolgi yeast 3.4.
For CCCn1c(SCC(=O)N2c3ccccc3Sc3ccccc32)nc2c1c(=O)n(C)c(=O)n2C the results were PostGolgi ctrl 32.1*, EphB4 antag -1.9, PostGolgi yeast 14.3 and Candida biofilm 10.2.
COc1ccc(-c2nc3n(n2)C(c2ccccc2)C2=C(CCCC2=O)N3)cc1OC (stereo not drawn) was read as PostGolgi ctrl -7.3, EphB4 antag -2.6, PostGolgi yeast 4.0 and Candida biofilm 2.8.
For COc1ccc(OCCSc2nnc3sc4ccccc4n23)cc1 the results were PostGolgi ctrl 1.2, EphB4 antag 3.1, PostGolgi yeast 38.1* and Candida biofilm 4.2.
`COC(=O)C1=C(C)NC(C)=C(C(=O)OC)C1c1ccccc1OCc1c(C)no[n+]1[O-]` gave PostGolgi ctrl 6.3, EphB4 antag 0.7, PostGolgi yeast -1.2 and Candida biofilm 3.8.
COc1ccc2cc(C(c3nnnn3Cc3ccc(F)cc3)N3CCCCCC3)c(=O)[nH]c2c1 (stereo not drawn) was read as PostGolgi ctrl 4.8, EphB4 antag -8.1, PostGolgi yeast 0.3 and Candida biofilm 0.7.
`Fc1ccc(COc2ccc(/C=N/n3cnnc3)cc2)cc1` gave PostGolgi ctrl 34.9*, EphB4 antag 3.5, PostGolgi yeast 10.3 and Candida biofilm 9.3.
For CN(C)c1ccc(O)c2c1CC1CC3[C@@H](N(C)C)C(=O)C(C(N)=O)=C(O)[C@]3(O)C(=O)C1=C2O (stereo partly drawn) the results were Candida biofilm 25.3*.
For O=S(=O)(c1ccccc1F)N1CCN(Cc2nc3ccccc3[nH]2)CC1 the results were PostGolgi ctrl -2.5, EphB4 antag -3.8 and PostGolgi yeast 22.4.
Screening CCN(c1cccc(C)c1)S(=O)(=O)c1cnc[nH]1 returned PostGolgi ctrl 7.9, EphB4 antag 8.3, PostGolgi yeast -1.9 and Candida biofilm 4.6.
`CC(CCc1ccccc1)NC(=O)C(Cc1ccccc1)NS(=O)(=O)c1cccs1` (stereo not drawn) gave PostGolgi ctrl 20.0, EphB4 antag -3.8, PostGolgi yeast -1.0 and Candida biofilm 33.0*.
CCOc1cc(-c2noc(CCC(=O)Nc3cccnc3)n2)ccc1OC was read as PostGolgi ctrl 32.5*, PostGolgi yeast -1.7 and Candida biofilm 2.8.
For CC(C)Cn1cnc2c(c(-c3ccccc3)c(-c3ccccc3)n2Cc2ccco2)c1=N the results were PostGolgi ctrl 62.2*, EphB4 antag 0.2, PostGolgi yeast 83.4* and Candida biofilm 10.7.
Screening O=S(=O)(Nc1ccc(-n2cccc2)cc1)c1ccccc1 returned PostGolgi ctrl 33.2*, EphB4 antag 4.5 and PostGolgi yeast 4.2.
For CC(=O)Nc1ccc(S(=O)(=O)N2CCN(c3nc(NC4CCCC4)c4ccccc4n3)CC2)cc1 the results were PostGolgi ctrl 5.9, EphB4 antag -3.4, PostGolgi yeast 18.3 and Candida biofilm -2.5.
`COC(=O)c1ccc(COC(=O)c2ccc(N(C)C)cc2)cc1` gave PostGolgi ctrl 3.8, EphB4 antag -0.3, PostGolgi yeast -3.6 and Candida biofilm 2.7.
Screening Cc1cc(C)n(-c2nc(-n3nc(C)cc3C)c3c4c(sc3n2)COC(C)(C)C4)n1 returned PostGolgi ctrl 14.4, EphB4 antag 5.3, PostGolgi yeast 0.1 and Candida biofilm 8.1.
For CC1(C)CC(=O)c2sc(NC(=O)C3CC3)nc2C1 the results were PostGolgi ctrl 36.1*, EphB4 antag 0.5, PostGolgi yeast 4.8 and Candida biofilm 10.3.
`C=CCCCCCCCCc1nc(=S)[nH][nH]1` gave PostGolgi ctrl 67.3*, EphB4 antag -5.5, PostGolgi yeast 8.7 and Candida biofilm 4.0.
C=CCN(c1ccc(C(=O)N2CCCC2)cc1)S(C)(=O)=O was read as PostGolgi ctrl 38.7*, EphB4 antag 4.6, PostGolgi yeast 5.2 and Candida biofilm 3.6.
Screening CCn1cnc2sc(C)c(C)c2c1=O returned PostGolgi ctrl 31.7*, EphB4 antag 9.8 and PostGolgi yeast 11.8.
`Cc1nc(NC(=O)c2ccc(Br)s2)sc1C(=O)N(C)C` gave PostGolgi ctrl 19.6, EphB4 antag 4.6, PostGolgi yeast 1.3 and Candida biofilm 4.7.
For CCOC(=O)c1oc2cccc(O)c2c1CN(Cc1ccccc1)C(C)=O the results were PostGolgi ctrl 23.2, EphB4 antag 19.5* and PostGolgi yeast 6.8.
Screening CCN(CC)c1ccc(NC(=O)CC2Oc3ccccc3NC2=O)c(C)c1 (stereo not drawn) returned PostGolgi ctrl 6.4, EphB4 antag -2.4, PostGolgi yeast -3.5 and Candida biofilm 8.5.
COc1ccc(-n2c(O)c(Cc3ccccc3)c(=O)n3nc(-c4ccccc4)c(=O)cc23)cc1 was read as EphB4 antag -4.9 and Candida biofilm 9.1.
For CCOc1ccc(NC(=O)N(C2CCCCC2)C(C)c2cccnc2)cc1 (stereo not drawn) the results were PostGolgi ctrl 28.1, EphB4 antag -14.6, PostGolgi yeast 63.4* and Candida biofilm 10.6.
Screening CCN(CC)C(NC(=O)c1ccccc1)C(=O)c1ccccc1 (stereo not drawn) returned PostGolgi ctrl 6.7, EphB4 antag 8.9, PostGolgi yeast 1.4 and Candida biofilm 5.9.
CC(C)(C)c1cc2cccnc2n1Cc1cccc(Cl)c1 was read as PostGolgi ctrl 10.5, EphB4 antag 0.2 and PostGolgi yeast 2.6.
`O=C1C2ON(c3ccc(Br)cc3)C(c3cccnc3)C2C(=O)N1C1CCCCC1` (stereo not drawn) gave PostGolgi ctrl 84.6*, EphB4 antag 4.2 and PostGolgi yeast 101.9*.
N#Cc1ccccc1/C=N/Nc1nc(-c2ccccc2)c2cc(Br)ccc2n1 was read as PostGolgi ctrl 10.2, EphB4 antag -10.5 and PostGolgi yeast 4.7.
O=C(C1CCCN(S(=O)(=O)c2ccc(F)cc2)C1)N(Cc1cccs1)C1CC1 (stereo not drawn) was read as PostGolgi ctrl 17.0, PostGolgi yeast -1.6 and Candida biofilm -2.0.
Screening CCOC(=O)c1coc(CNC(=O)c2c(C)oc3c2CCCC3)c1 returned PostGolgi ctrl 31.9*, EphB4 antag 2.0, PostGolgi yeast 3.7 and Candida biofilm 2.4.
For COn1c(SC(C)C)nc2ccccc2c1=O the results were PostGolgi ctrl 33.6*, EphB4 antag -1.1, PostGolgi yeast 2.5 and Candida biofilm 4.0.
O=C(N/N=C/c1cccs1)c1cc(-c2ccc3ccccc3c2)n[nH]1 was read as PostGolgi ctrl 59.2*, EphB4 antag 1.9 and PostGolgi yeast -2.9.
Screening Cc1onc(-c2ccccc2)c1C(=O)N1CCN(C)CC1 returned PostGolgi ctrl 3.7, EphB4 antag -0.1, PostGolgi yeast -6.6 and Candida biofilm 7.1.
